HP1b binding inh: HP1-beta chromodomain-methylated histone interaction inhibition | P83916 | AlphaScreen HP1-beta / biotin-H3K9me3 peptide binding | Potency, µM (titrated, usually from 114 µM), without a hit: top-dose activity change, negative = inhibition, hits mostly inhibitors | actives 0.56% (n = 390,000) | AID 540317; also: nearly all actives have a fitted effect of over 70% in size
Target sequence (P83916 whole entry, looked up): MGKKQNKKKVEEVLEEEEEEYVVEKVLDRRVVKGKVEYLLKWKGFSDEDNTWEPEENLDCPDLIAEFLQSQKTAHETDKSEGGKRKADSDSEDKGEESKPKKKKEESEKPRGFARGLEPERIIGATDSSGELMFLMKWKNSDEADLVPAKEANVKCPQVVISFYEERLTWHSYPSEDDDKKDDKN
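Compound inhibition of the preformed complex between 50 nM HP1-beta and 50 nM biotinylated H3K9me3 peptide was read by AlphaScreen. Buffer was PBS pH 7.4 with 0.01% Tween-20. Incubations ran 30 min at room temperature, with 10 ug/mL donor/acceptor beads.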
JMJD2A Tudor inh: JMJD2A Tudor domain (human) inhibition | O75164 | AlphaScreen JMJD2A-Tudor / H3K4me3 peptide binding | Potency, µM (doses to about 114 µM), for the others: at the highest dose activity change, negative = inhibition, hits mostly inhibitors | actives 4.4% (n = 390,000); also: % is scaled to controls: 0 for no effect and ±100 for the full control effect; nearly all actives have a fitted effect of over 50% in size
Sfp PPTase inh: blocks B. subtilis Sfp PPTase activity. actives 3.5% (n = 310,000). AID 1490. Biochemical Sfp PPTase activity, qHTS. Q9F4F7. Potency, µM, for inactives: largest response in the series, negative = inhibition, hits mostly inhibitors;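 also: the enzyme is Sfp with the accession as filed and its product quenches rhodamine fluorescence; 0% = enzyme reaction without inhibitor and -100% = no enzyme wells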
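Buffer: 50 mM Hepes-Na pH 7.6, 10 mM MgCl2, 0.01% Nonidet P-40, 0.01% BSA. Enzyme 15 nM, pre-exposed to compound 15 min; substrates then added and fluorescence change tracked over 30 min.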
BAZ2B inh: BAZ2B (human) inhibition; AlphaScreen BAZ2B-H3K14Ac peptide displacement; actives 4.4% (n = 360,000); Potency, µM (doses to about 114 µM), for the others: at the top dose activity change, negative = inhibition, most hits filed as inhibitors; Q9UIF8; also: % is scaled to controls: 0 for no effect and ±100 for the full control effect; nearly all actives have a fitted effect of over 60% in size
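AlphaScreen displacement of biotin-H3(5-23)K14Ac peptide (50 nM final) from BAZ2B (50 nM final) in PBS pH 7.4, 0.01% Tween-20; complex preformed 30 min RT, then compounds (top 110 uM) 30 min RT, beads 20 min dark.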
G9a inh: inhibitors of human histone lysine methyltransferase G9a; Q96KQ7; G9a H3K9 monomethylation, AlphaScreen, 2 h; Potency, µM (series often up to 102 µM), without a hit: top-dose activity, negative = inhibition, most hits filed as inhibitors; actives 8.8% (n = 350,000); also: % is scaled to controls: 0 for no effect and ±100 for the full control effect; nearly all actives have a fitted effect of over 75% in size
Target sequence (Q96KQ7 913-1193 limits assumed): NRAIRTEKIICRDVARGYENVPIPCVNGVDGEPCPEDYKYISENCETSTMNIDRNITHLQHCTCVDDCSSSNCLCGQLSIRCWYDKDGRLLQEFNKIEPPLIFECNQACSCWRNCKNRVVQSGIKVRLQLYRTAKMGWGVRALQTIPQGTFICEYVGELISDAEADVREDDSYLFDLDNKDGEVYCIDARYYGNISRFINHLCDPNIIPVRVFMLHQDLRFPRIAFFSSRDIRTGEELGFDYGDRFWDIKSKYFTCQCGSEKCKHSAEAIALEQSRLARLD
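AlphaScreen read-out: biotin-H3K9 peptide (500 nM) methylation by 20 nM enzyme with 20 uM SAM, 2 h at room temperature after 15 min compound preincubation; anti-monomethyl H3K9 antibody plus donor/acceptor beads, 10 min dark.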
L3MBTL1 inh: L3MBTL1 (human) inhibition; AlphaScreen L3MBTL1–H3K9me1 peptide binding; Q9Y468; Potency, µM (top dose mostly 57.1 µM), for inactives: top-dose activity, negative = inhibition, hits mostly inhibitors; actives 0.66% (n = 230,000); AID 485360; also: % is scaled to controls: 0 for no effect and ±100 for the full control effect; nearly all actives have a fitted effect of over 60% in size
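AlphaScreen assay: L3MBTL1 (50 nM final) was preincubated 30 min at room temperature with biotinylated H3(1-15)K9me1 peptide (75 nM final), then 30 min with library compounds; streptavidin donor and nickel chelate acceptor beads (10 ug/mL final) added, 30 min dark.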
* hit, by the source's call; u = inconclusive; x = not tested or not shown; ! = not confirmed by another sample; [ ] = another dose, or the depositor's remark. Compounds with a hit are over-represented: about 12% of the library has one in this group of screens. Calls follow the shape of the dose curve; as a rule, active = well fitted curve in the direction sought with a large enough effect; inconclusive = small, poorly fitted or top-dose-only effect, or another doubt; inactive = no such curve, though single readings can be large; an effect the other way counts as inactive or inconclusive. Potency is read from the fitted curve at half-maximal effect.

SMILES	HP1b binding inh	JMJD2A Tudor inh	Sfp PPTase inh	BAZ2B inh	G9a inh	L3MBTL1 inh
CCN(CC)CCC(c1ccc(N(C)C)cc1)c1c(OC)cc(OC)c2c(-c3ccccc3)cc(=O)oc12 (stereo unspecified)	u	22µM*	56µM*	32µM*	u	x
CC(C)(C)c1ccc(Oc2nc3ccccn3c(=O)c2/C=C(\C#N)c2nc3ccccc3[nH]2)cc1	54%	0%	x	2%	6%[59 µM]	x
O=C(C[n+]1ccccc1)N/N=C/c1ccc(Cl)c(Cl)c1	10%	22µM*	1%	50µM*	-7%	x
O=C(CSc1nc2c(cnn2-c2ccc(F)cc2)c(=O)[nH]1)Nc1ccc(Br)cc1	10%	u	x	-16%	-28%[59 µM]	x
COc1ccc(-n2c(SC(C)C(=O)Nc3ccc(NC(C)=O)cc3)nc3ccccc3c2=O)cc1OC (stereo unspecified)	21%	-24%	-4%	-9%	u	x
Cc1ccc2[nH]c3c(c2c1)CN(C(=O)CN1CCN(c2ccccc2F)CC1)CC3	x	x	0%	-25%	32µM*	0%
Cc1c(Cl)cn2c(=O)cc(CN3CCN(c4ccc(F)cc4)CC3)nc2c1Cl	x	x	u	u	50µM*	x
O=C(NCCc1ccc2c(c1)OCCO2)c1cc(S(=O)(=O)N2CCCC2)ccc1Cl	25%	-15%	x	-15%	40µM*	23%
COc1ccc(N2CCN(c3ncnc4scc(-c5ccc(C)cc5)c34)CC2)cc1	u	25µM*	14%	11µM*	25µM*	x
O=C(NC(=S)N1CCCC1)c1ccc(Cl)cc1	34%	-13%	9%	-3%	31%	x
COc1ccc(C(c2nnnn2C(C)(C)C)N2CCN(c3nc4ccccc4s3)CC2)cc1OC (stereo unspecified)	-11%	14%[11.4 µM]	4%	79µM*	-41%	-5%
CC(=O)CC1(O)C(=O)Nc2ccccc21 (stereo unspecified)	28%	-7%	-1%	9%	x	21%
Cn1c(-c2ccccc2)n[nH]c1=S	23%	22µM*	-18%	-3%	x	8%
O=C(CN1C(=O)c2cccnc2Oc2ccc(Cl)cc21)Nc1cccc(C(F)(F)F)c1	39%	-11%	x	-2%	1%[59 µM]	x
CC(Oc1ccccc1F)C(=O)NCC1(N2CCOCC2)CCCCC1 (stereo unspecified)	35%	-16%	x	-2%	-3%[59 µM]	x
CC(NC(=O)CCCN1C(=O)CCn2nc(-c3cn(C)c4ccccc34)cc21)c1ccccc1 (stereo unspecified)	16%[57 µM]	-21%	x	-5%	15%[59 µM]	x
CCCCOC(=O)Cn1c(=O)n(CC(=O)OCCCC)c2ccccc21	38%	2%	20%	0%	27%	x
COc1ccc(-c2cc(C(=O)Nc3cc(C)n(Cc4ccc(Cl)cc4)n3)no2)cc1OC	12%	-6%	71µM*	-1%	-31%[59 µM]	8%
O=C(CSCc1ccc(Br)cc1)NCc1ccccn1	47%	3%	-6%	-9%	45%	-1%
Cc1cccc(C)c1OCCOCCN1CCN(C)CC1	25µM*!	13µM*!	-19%	-29%	-42%[59 µM]	-2%
OC[C@@H]1[C@@H](c2ccc(F)cc2)C(c2ccc(F)cc2)=NN1c1ccccc1	x	x	6%	x	135%	x
C=C1C(=O)[C@@]23[C@H](O)C[C@@H]4C(C)(C)CC[C@H](O)[C@@]4(C)[C@@H]2CC[C@@H]1[C@H]3O	54%	-1%	-5%	2%	-8%	7%
COCC1CCCN(Cc2cn(Cc3ccccc3)nc2-c2cc3ccccc3o2)C1 (stereo unspecified)	25%	-27%	u	-22%	-30%	-23%
CC(=O)NCCN=C(C)c1sc2ccccc2c1O	-5%	-23%	-14%	-6%	18µM*	-5%
Nc1ccc(N(CCO)CCO)cc1	u	8.9µM*	13µM*	50µM*	11µM*	13µM*
SMILES	HP1b binding inh	JMJD2A Tudor inh	Sfp PPTase inh	BAZ2B inh	G9a inh	L3MBTL1 inh
N#CC1=C(N)SC(C(=O)c2ccccc2)C1c1cccs1 (stereo unspecified)	20%	-2%[57.1 µM]	-5%	-39%	u	-18%
CC(=O)Nc1ccc(/C=C/c2ccc3c([N+](=O)[O-])cccc3n2)cc1	19%	-29%	20%	-21%	u	34%
Cc1ccc(/C=N\NC(=O)Cn2nnc3ccccc32)o1	33%	-8%	u	0%	89µM*	x
O=[N+]([O-])c1ccc(Sc2ncccn2)c([N+](=O)[O-])c1	10%	-22%	-16%	-30%	x	-6%
COCCn1c(=O)c(-c2cn(C)c3ccccc23)nc2cnc(Oc3cccc(Cl)c3)nc21	x	x	9%	x	12%[0.501 µM]	x
NS(=O)(=O)c1ccc(NC(=S)N2CCN(Cc3ccc(Cl)c(Cl)c3)CC2)cc1	17%	u	21%	-38%	u	0%
COc1cc(C(c2sc3nc(C)nn3c2O)N2CCc3ccccc3C2)cc(OC)c1OC (stereo unspecified)	32%	-17%	-13%	6%	22µM*	3%
CCCCn1c(=O)n(CC2CCC(C(=O)NCCCOC)CC2)c(=O)c2sccc21 (stereo unspecified)	60%	-9%	x	4%	7%[59 µM]	x
COCc1cc(=O)[nH]c(=S)[nH]1	17%	13µM*	13µM*	-30%	4.5µM*	-2%
COc1ccc(C2CC(=O)N3CN(C4CCCCC4)CSC3=C2C#N)c(OC)c1 (stereo unspecified)	u	3.5µM*	x	x	2.5µM*	x
CC1(C)C(=O)Nc2ccccc2N1C(=O)COC(=O)c1cccnc1Cl	17%	-5%	x	x	x	-20%
Clc1ccc(OCc2nnc(SCc3nc4ccccc4[nH]3)n2Cc2ccco2)cc1	-8%	u	-2%	-31%	40µM*	-2%
Cc1cccn2c(=O)c3cc(C#N)c(=O)n(-c4nnc(SCc5ccc(Cl)cc5)s4)c3nc12	42%	-5%	x	8%	29%[59 µM]	x
COc1ccc(S(=O)(=O)N(c2onc(C)c2Cl)S(=O)(=O)c2ccc(OC)c(OC)c2)cc1OC	32%	25µM*	12%	79µM*	u	7%
CCOC(=O)c1c(/N=C/c2cc(C)ccc2O)sc2c1CCN(C)C2	u	45µM*	1%	u	u	u
CSc1ccc(S(=O)(=O)Nc2ccc(S(=O)(=O)Nc3ccc(C)cc3)cc2)cc1	0%	u	15%	-31%	-33%[59 µM]	x
CCNS(=O)(=O)c1ccc(NC(=O)c2ccc(Cn3cc([N+](=O)[O-])cn3)o2)cc1	1%	-10%	1%	16%	50µM*	x
COc1ccccc1C=NN=C(NN=Cc1ccccc1OC)NN=Cc1ccccc1OC	79µM*	u	x	x	x	x
CCOC(=O)C1=C(N)N2C(=O)CSC2=C(C(=O)OC)C1	38%	-30%	56µM*	u	50µM*	-2%
O=C(O)/C=C\C(=O)Nc1ccccc1F	53%	-9%	-1%	-1%	u	21%
N#Cc1nc(Cc2cccc3ccccc23)oc1N1CCN(c2ccccc2)CC1	u	u	-11%	u	22µM*	x
CC(C)CO/N=C1/C[C@@H](O)[C@@H](O)[C@@H]2[C@@H]3C(=O)N(C4CCCCC4)C(=O)[C@H]3CC[C@H]12	x	x	6%	x	x	x

From PubChem BioAssay
